Reference: PubChem BioAssay (Tox21)
Values joined by “and” are separate entries in the source; they are usually repeats but may differ in a detail not shown here. Equal entries are not always repeated. Results filed as inconclusive are left out. Where a call stands in place of a potency, no number is given. More than one record can exist for a structure, and the calls need not agree. Active and inactive are the calls of the source. Unless noted, calls follow the shape of the dose curve; as a rule, active = well fitted curve in the direction sought with a large enough effect in the repeat runs; inconclusive = weak or mixed curves; inactive = no such curve, though single readings can be large; an effect the other way counts as inactive or inconclusive.

Columns and labels:
[1] = qHTS assay to identify small molecule agonists of the estrogen receptor alpha (ER-alpha) signaling pathway in the presence of an antagonist - cell viability counter screen (AID 1259386);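 also: cells exposed to compounds for 22 h at 37 °C before the viability read; nearly all actives have a fitted effect of over 30% in size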; also: potency is read from the fitted curve at half-maximal effect
Outline: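 Using estrogen-depleted VM7Luc4E2 cells, the 15-concentration compound series was applied together with 10.0nM ICI-182,780 and incubated 22hr at 37C/5% CO2. Cell viability was then scored by CellTiter-Fluor.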

[2] = biological target: Progesterone receptor (Homo sapiens) (UniProt P06401); test: qHTS assay to identify small molecule agonists of the progesterone receptor (PR) signaling pathway (AID 1346784; calls by dose curve; also: nearly all actives have a fitted effect of over 30% in size)
Outline: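 Using charcoal-stripped serum (2%) to limit endogenous steroids, PR-UAS-bla HEK 293T cells received compounds for 16 hr at 37C after 6 hr plating; beta-lactamase FRET fluorescence was recorded following 2 hr substrate loading at room temperature.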

[3] = biological target: Progesterone receptor (Homo sapiens) (UniProt P06401); test: qHTS assay to identify small molecule antagonists of the progesterone receptor (PR) signaling pathway (AID 1346795; active = well fitted inhibition curve with a large enough effect in the signal ratio in the repeat runs, not every such curve was filed as active; the % refers to the signal ratio; also: potency is read from the fitted curve at half-maximal effect)
Outline: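 Inhibition of R5020-induced (1 nM final) beta-lactamase reporter signal in PR-UAS-bla HEK293T cells was scored by FRET fluorescence after overnight (16 hr) compound treatment.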

[4] = qHTS assay to identify small molecule antagonists of the progesterone receptor (PR) signaling pathway - cell viability counter screen (AID 1346798); also: nearly all actives have a fitted effect of over 50% in size; also: potency is read from the fitted curve at half-maximal effect
Outline: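 ATP content as viability readout: CellTiter-Glo luminescence, 30 min room temperature, in PR-UAS-bla HEK293T cells after 16 hr compound/R5020 treatment at 37C and 5% CO2.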

[5] = qHTS assay to identify small molecule agonists of the progesterone receptor (PR) signaling pathway - cell viability counter screen (AID 1346799; calls by dose curve; also: nearly all actives have a fitted effect of over 45% in size)
Outline: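 Cytotoxicity in PR-bla HEK293T cells: 16 h compound, 37C; CellTiter-Glo added post-FRET read; luminescence after 30 min RT.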

[6] = qHTS assay to identify small molecule antagonists of the TGF-beta/Smad signaling pathway - cell viability counter screen (AID 1346824); also: nearly all actives have a fitted effect of over 50% in size
Outline: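 SBE-bla HEK 293T cells, incubated overnight, then compound plus 0.25 ng/mL TGF-beta1 (stock added) for 5 hr at 37 C. Viability was read in the same wells by CellTiter-Glo luminescence after 30 min at room temperature.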

[7] = qHTS assay to identify small molecule agonists of the TGF-beta/Smad signaling pathway - cell viability counter screen (AID 1346829); also: nearly all actives have a fitted effect of over 45% in size; also: potency is read from the fitted curve at half-maximal effect
Outline: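 Here the cytotoxicity of library compounds is measured in SBE-bla HEK 293T cells treated for 5 hr, using CellTiter-Glo added to wells already read for the beta-lactamase reporter.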

[8] = qHTS assay to identify small molecule agonists of the TGF-beta/Smad signaling pathway (AID 1346859; active = well fitted activation curve with a large enough effect in the signal ratio in the repeat runs, not every such curve was filed as active; the % refers to the signal ratio; also: series mostly up to about 77 µM)
Outline: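 Stable Smad binding element-beta-lactamase HEK 293T cells; 5 hr compound exposure at 37 C under 5% CO2; 2 hr room-temperature substrate step; fluorescence excited at 405 nm, collected at 460 nm and 530 nm.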

[9] = Human pregnane X receptor (PXR) small molecule agonists, qHTS cell viability counter screen (AID 1346977); also: nearly all actives have a fitted effect of over 50% in size; also: potency is read from the fitted curve at half-maximal effect
Outline: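 Readout is CellTiter-Fluor fluorescence from PXR-Luc HepG2 cells. Plated cells rested 5hr, then were treated with compounds for 24hr at 37C and 5% CO2, with reagent present during the last hour.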

[10] = Caspase-3/7 induction in HepG2 cells by small molecules, qHTS assay (AID 1346978); also: nearly all actives have a fitted effect of over 15% in size
Outline: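 Wild-type HepG2 cells, 2,000/well, settled 5 hr at 37 C and 5% CO2, then compound-treated for 17 hr; caspase-3/7 activity read by luminescent Caspase-Glo 3/7 after 30 min at room temperature.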

[11] = Caspase-3/7 induction in CHO-K1 cells by small molecules, qHTS cell viability counter screen (AID 1346979); also: nearly all actives have a fitted effect of over 35% in size; also: potency is read from the fitted curve at half-maximal effect
Outline: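 To flag cytotoxic compounds, treated CHO-K1 wild-type cells were given CellTiter-Fluor at 16hr and read fluorescently after 1hr at 37C; the caspase-3/7 luminescence was measured in these same wells.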

[12] = Caspase-3/7 induction in CHO-K1 cells by small molecules, qHTS assay (AID 1346980); also: nearly all actives have a fitted effect of over 15% in size
Outline: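 Wild-type CHO-K1 cells exposed to compounds for 17hr at 37 C, 5% CO2. Caspase-3/7 activity then measured by Caspase-Glo 3/7 luminescence after 30min at room temperature.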

[13] = Caspase-3/7 induction in HepG2 cells by small molecules, qHTS cell viability counter screen (AID 1346981); also: nearly all actives have a fitted effect of over 30% in size; also: potency is read from the fitted curve at half-maximal effect
Outline: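 After a 5-hr attachment period at 37 C and 5% CO2, wild-type HepG2 cells received compounds in DMSO. Sixteen hours later CellTiter-Fluor was dispensed and the fluorescent signal quantified after a further hour.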

[14] = biological target: Acetylcholinesterase (Homo sapiens) (UniProt P22303); test: Acetylcholinesterase (AChE) small molecule antagonists: colormetric cell-based qHTS assay (AID 1347395; calls by dose curve; also: nearly all actives have a fitted effect of over 30% in size)
Outline: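 Neuroblastoma line SH-SY5Y supplied the enzyme; cells were preincubated with compound for 30 min at 37 C and 5% CO2. Acetylthiocholine with DTNB was then added for 90 min at 37 C, and thiocholine was measured by colour.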

[15] = biological target: Thyrotropin-releasing hormone receptor (Homo sapiens) (UniProt P34981); test: qHTS assay to identify small molecule antagonists of the thyrotropin-releasing hormone receptor (TRHR) signaling pathway (AID 1346877; active = well fitted inhibition curve with a large enough effect in the repeat runs, not every such curve was filed as active; also: series mostly up to about 51 µM)
Outline: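 Calcium signal in dye-loaded TRHR/HEK293 cells; compounds added 5 min before TRH (1 nM final); fluorescence monitored 3 min at 1 s steps.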

[16] = biological target: Thyrotropin-releasing hormone receptor (Homo sapiens) (UniProt P34981); test: qHTS assay to identify small molecule agonists of the thyrotropin-releasing hormone receptor (TRHR) signaling pathway (AID 1346891; calls by dose curve;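 also: HEK293 cells expressing TRHR with calcium dye readout; series mostly up to about 58 µM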)
Outline: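 In 1536-format, 1500 TRHR-Hek293 cells per well grew 18 h, took up calcium dye for 2 h at 37 °C, received compound, and were read kinetically; 15-point titrations, triplicates.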

[17] = biological target: Nuclear receptor subfamily 1 group I member 2 (Homo sapiens) (UniProt O75469); test: Human pregnane X receptor (PXR) small molecule agonists, qHTS assay (AID 1346982); also: potency is read from the fitted curve at half-maximal effect; nearly all actives have a fitted effect of over 35% in size
Outline: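 Tox21 qHTS; PXR-Luc HepG2; compounds pinned from DMSO; 24 hr, 37 C; ONE-Glo luciferase detection, 30 min room temperature.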

Progesterone receptor (Homo sapiens), sequence (P06401 whole entry, looked up): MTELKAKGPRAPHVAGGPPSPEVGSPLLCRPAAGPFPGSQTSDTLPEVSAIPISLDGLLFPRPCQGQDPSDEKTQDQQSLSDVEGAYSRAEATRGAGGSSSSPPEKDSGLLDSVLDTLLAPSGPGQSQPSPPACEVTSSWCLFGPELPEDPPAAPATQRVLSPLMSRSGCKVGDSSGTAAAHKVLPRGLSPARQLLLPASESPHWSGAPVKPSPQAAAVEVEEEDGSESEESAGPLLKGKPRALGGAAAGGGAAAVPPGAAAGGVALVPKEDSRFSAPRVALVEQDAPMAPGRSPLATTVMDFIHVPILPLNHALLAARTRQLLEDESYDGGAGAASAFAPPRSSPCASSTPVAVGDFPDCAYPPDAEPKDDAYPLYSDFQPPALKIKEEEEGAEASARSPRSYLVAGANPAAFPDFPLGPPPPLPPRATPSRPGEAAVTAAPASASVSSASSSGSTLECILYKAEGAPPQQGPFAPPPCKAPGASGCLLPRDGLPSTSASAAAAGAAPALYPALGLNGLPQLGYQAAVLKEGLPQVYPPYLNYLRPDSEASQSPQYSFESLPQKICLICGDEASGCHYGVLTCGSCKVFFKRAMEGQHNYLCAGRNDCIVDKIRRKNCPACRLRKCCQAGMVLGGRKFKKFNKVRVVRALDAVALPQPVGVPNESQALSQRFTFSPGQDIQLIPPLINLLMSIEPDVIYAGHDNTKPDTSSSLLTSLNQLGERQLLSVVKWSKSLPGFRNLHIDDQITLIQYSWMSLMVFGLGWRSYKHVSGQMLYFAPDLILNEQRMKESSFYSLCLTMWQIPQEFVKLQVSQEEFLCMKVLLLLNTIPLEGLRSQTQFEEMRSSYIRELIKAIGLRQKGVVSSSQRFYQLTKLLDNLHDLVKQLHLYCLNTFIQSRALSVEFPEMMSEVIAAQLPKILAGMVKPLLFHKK
Acetylcholinesterase (Homo sapiens), sequence (P22303 whole entry, looked up): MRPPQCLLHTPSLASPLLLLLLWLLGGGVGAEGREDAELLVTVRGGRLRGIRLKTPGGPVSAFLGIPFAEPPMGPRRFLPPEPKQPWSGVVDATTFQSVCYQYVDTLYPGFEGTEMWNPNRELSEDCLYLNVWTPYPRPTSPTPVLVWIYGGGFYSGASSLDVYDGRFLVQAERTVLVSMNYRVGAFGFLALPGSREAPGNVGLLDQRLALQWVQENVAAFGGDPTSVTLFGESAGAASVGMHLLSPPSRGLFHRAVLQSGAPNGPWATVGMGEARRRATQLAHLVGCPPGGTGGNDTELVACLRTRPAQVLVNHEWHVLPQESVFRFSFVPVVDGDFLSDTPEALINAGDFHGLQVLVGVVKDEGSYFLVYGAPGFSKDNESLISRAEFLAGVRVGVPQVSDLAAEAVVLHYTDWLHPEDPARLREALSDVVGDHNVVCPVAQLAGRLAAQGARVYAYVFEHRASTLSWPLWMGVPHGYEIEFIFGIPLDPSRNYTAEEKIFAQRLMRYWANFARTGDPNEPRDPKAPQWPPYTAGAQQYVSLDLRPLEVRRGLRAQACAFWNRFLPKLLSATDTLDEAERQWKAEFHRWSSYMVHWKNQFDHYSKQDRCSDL
Thyrotropin-releasing hormone receptor (Homo sapiens), sequence (P34981 whole entry, looked up): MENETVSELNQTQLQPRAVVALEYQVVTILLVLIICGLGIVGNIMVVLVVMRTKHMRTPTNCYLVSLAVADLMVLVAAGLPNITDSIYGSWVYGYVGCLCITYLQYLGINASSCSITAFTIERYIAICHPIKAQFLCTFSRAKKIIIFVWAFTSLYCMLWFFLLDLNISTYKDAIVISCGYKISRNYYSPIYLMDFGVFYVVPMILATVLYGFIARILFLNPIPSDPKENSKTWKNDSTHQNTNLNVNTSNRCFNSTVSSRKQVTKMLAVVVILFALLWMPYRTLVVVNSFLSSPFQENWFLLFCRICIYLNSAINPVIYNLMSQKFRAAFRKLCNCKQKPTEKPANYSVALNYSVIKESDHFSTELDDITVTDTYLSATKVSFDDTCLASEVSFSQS
Nuclear receptor subfamily 1 group I member 2 (Homo sapiens), sequence (O75469 whole entry, looked up): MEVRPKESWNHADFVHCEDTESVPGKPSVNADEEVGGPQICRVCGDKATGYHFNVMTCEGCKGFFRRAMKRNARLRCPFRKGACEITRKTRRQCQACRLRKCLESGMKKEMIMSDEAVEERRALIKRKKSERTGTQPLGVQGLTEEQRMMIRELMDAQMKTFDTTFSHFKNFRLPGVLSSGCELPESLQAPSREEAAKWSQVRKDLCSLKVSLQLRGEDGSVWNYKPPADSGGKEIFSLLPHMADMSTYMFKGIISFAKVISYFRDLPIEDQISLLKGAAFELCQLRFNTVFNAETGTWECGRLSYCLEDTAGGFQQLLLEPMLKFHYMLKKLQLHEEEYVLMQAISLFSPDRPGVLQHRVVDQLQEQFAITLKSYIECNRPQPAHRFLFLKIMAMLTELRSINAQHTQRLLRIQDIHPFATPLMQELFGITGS

SMILES	Potency [1]	Potency [2]	Potency [3]	Potency [4]	Potency [5]	Potency [6]	Potency [7]	Potency [8]	Potency [9]	Potency [10]	Potency [11]	Potency [12]	Potency [13]	Potency [14]	Potency [15]	outcome [16]	Potency [17]
CCCCOC(=O)COC(=O)c1ccccc1C(=O)OCCCC	inactive	inactive	inactive	inactive	inactive	inactive	inactive	inactive	inactive	inactive	inactive	inactive	inactive	inactive			
CCOP(=S)(OCC)SCSC(C)(C)C	inactive	inactive		48.6 µM (active)	inactive	inactive	inactive	inactive	inactive	inactive	inactive	inactive	inactive	inactive			
O=C(O)c1nn(Cc2ccc(Cl)cc2Cl)c2ccccc12	inactive	inactive	inactive	inactive	inactive	inactive	inactive		inactive	inactive	inactive	inactive	inactive	inactive	inactive	inactive	
Nc1ccc([N+](=O)[O-])cc1N	48.5 µM (active) and 38.6 µM (active)	inactive			inactive	inactive	inactive	inactive	22.4 µM (active) and 61.1 µM (active)	inactive	6.11 µM (active) and 30.6 µM (active)	inactive	54.4 µM (active) and 54.5 µM (active)	inactive	inactive	inactive	
CCOP(=O)(O)OCC (tested in a mixture with another compound)	inactive and 60.6 µM (active)	inactive	inactive and 60.6 µM (active)	inactive	inactive		inactive and 54.5 µM (active)	inactive	inactive and 24.1 µM (active)	inactive	inactive and 24.1 µM (active)	inactive	inactive and 68 µM (active)	inactive			
CC(C)(c1ccc(OCC2CO2)cc1)c1ccc(OCC2CO2)cc1 (centres undefined)	inactive			inactive	inactive	inactive	inactive	inactive	inactive	inactive	inactive	inactive	inactive	inactive	inactive	inactive	69.5 µM (active)
